Where “and” joins values, the source holds several entries; their conditions need not be identical. Equal entries are not always repeated. Results filed as inconclusive are left out. More than one record can exist for a structure, and the calls need not agree. Calls of active or inactive are those of the source. How the source made its calls, unless noted: active means hit-call score of the fitted dose curve at least 0.9, where 1 is the maximum; inconclusive means response in the unintended direction; inactive means score below 0.9.

For assay [1], the target named is Estrogen receptor (Homo sapiens) (UniProt P03372). Put plainly: OT_ERa_GFPERaERE_0480: Odyssey Thera (OT) 8-hour HeLa Transcription Induction Assay for Estrogen Receptor (AID 2283381; active means hit-call score of the fitted dose curve at least 0.9, where 1 is the maximum; inactive means score below 0.9). The gist of the method: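 HeLa cells dosed with compound and imaged by fluorescence microscopy at 8 h; GFP induction from an ERE reporter quantified by high-content image analysis and fitted as gain of signal against DMSO baseline.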
Chain of Estrogen receptor (Homo sapiens) (P03372 whole entry, looked up): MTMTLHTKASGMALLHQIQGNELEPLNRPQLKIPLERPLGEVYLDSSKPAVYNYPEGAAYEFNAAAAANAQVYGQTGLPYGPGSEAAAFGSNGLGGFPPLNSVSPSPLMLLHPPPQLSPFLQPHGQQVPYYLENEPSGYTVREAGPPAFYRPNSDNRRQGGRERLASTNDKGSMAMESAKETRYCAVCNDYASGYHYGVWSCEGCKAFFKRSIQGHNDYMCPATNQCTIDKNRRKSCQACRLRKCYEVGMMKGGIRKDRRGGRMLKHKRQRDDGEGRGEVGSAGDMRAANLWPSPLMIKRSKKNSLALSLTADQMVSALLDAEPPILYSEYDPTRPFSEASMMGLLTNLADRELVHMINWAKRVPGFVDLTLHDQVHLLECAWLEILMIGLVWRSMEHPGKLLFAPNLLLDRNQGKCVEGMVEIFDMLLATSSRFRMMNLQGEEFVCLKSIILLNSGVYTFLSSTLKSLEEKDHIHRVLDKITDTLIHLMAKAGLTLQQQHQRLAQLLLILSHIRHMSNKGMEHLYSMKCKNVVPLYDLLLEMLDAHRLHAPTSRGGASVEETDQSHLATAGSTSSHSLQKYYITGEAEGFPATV

For assay [2] the target is unchanged. Put plainly: OT_ERa_GFPERaERE_0120: Odyssey Thera (OT) 2-hour HeLa Transcription Induction Assay for Estrogen Receptor (AID 2283382). The gist of the method:
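HeLa cells were dosed with test chemical and read 2 hours later for GFP-ERα/ERE-linked fluorescent protein induction by fluorescence microscopy. Gain-of-signal was fitted relative to DMSO baseline, quantified by high content image analysis.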

For assay [3], the target named is Retinoic acid receptor RXR-alpha (Homo sapiens) (UniProt P19793). Put plainly: OT_NURR1_NURR1RXRa_0480: Odyssey Thera (OT) 8-hour HEK293T Protein Complementation Assay for Nurr1/retinoid X receptor (RXR) (AID 2283385). The gist of the method: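 HEK293T cells expressing Nurr1 and RXRα fused to reporter fragments were dosed with compound for 8 hours. Complex formation was read as fluorescence intensity and analysed as gain of signal against DMSO as baseline.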
Chain of Retinoic acid receptor RXR-alpha (Homo sapiens) (P19793 whole entry, looked up, the tested form may be a part): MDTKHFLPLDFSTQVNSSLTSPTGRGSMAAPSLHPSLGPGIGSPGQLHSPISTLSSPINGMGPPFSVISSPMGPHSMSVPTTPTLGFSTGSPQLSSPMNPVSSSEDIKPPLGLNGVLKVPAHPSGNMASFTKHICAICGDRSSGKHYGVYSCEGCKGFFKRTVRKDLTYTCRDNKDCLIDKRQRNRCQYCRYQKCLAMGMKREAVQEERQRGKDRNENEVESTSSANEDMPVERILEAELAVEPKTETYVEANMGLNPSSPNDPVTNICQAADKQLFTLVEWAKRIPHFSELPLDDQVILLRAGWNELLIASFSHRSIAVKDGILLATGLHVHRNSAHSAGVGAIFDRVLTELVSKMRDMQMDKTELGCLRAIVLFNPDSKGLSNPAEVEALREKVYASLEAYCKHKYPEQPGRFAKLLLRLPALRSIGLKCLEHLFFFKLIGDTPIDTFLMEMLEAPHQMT

Assay [4] shares this target. Put plainly: OT_NURR1_NURR1RXRa_1440: Odyssey Thera (OT) 24-hour HEK293T Protein Complementation Assay for Nurr1/retinoid X receptor (RXR) (AID 2283386). The method, boiled down: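 HEK293T cells were dosed with compound and read 24 h later by fluorescence intensity in a protein-fragment complementation format, where Nurr1–RXRα interaction reconstitutes a split reporter. Activity was fitted as gain of signal relative to DMSO baseline.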

Assay [5] concerns the target Peroxisome proliferator-activated receptor gamma (Homo sapiens) (UniProt P37231). Put plainly: OT_PPARg_PPARgSRC1_0480: Odyssey Thera (OT) 8-hour Protein-Complementation Assay for Peroxisome Proliferator-activated Receptor Gamma / SRC-1 Co-activator (AID 2283387).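 Further: nuclear to cytoplasmic split Venus YFP fluorescence ratio reporting PPARg SRC-1 interaction.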 The gist of the method: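 Protein-fragment complementation of split Venus YFP reports PPARg/SRC-1 interaction in HEK293T (transfected 48 h before treatment), exposed 8 h. Readout: N/C fluorescence ratio at 488 nm from imaging, Draq5 for segmentation, positive fit relative to DMSO.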

Assay [6] shares this target. Put plainly: OT_PPARg_PPARgSRC1_1440: Odyssey Thera (OT) 24-hour Protein-Complementation Assay for Peroxisome Proliferator-activated Receptor Gamma/ SRC-1 Co-activator (AID 2283388).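 Further: nuclear to cytoplasmic ratio of reconstituted Venus YFP fluorescence in fixed imaged cells.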 The method, boiled down: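 Protein-fragment complementation between PPARg and coactivator SRC-1 was measured by fluorescence imaging in transiently transfected HEK293T cells after 24 h treatment. Signal was quantified as N/C ratio in the 488 nm channel, with DMSO as negative control.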

For assay [7], the target named is Estrogen receptor beta (Homo sapiens) (UniProt Q92731). Put plainly: OT_ER_ERbERb_1440: Odyssey Thera (OT) 24-hour HEK293T Protein-Complementation Assay for Estrogen Receptor-beta/-beta Homodimer (AID 2283380).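 Further: scored as signal increase over DMSO baseline for both agonists and antagonists.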 The gist of the method: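 HEK293T cells stably expressing ER beta LBD (aa 310-547) homodimer fragment-complementation reporter, dosed 24 h. Cells formaldehyde-fixed, Draq5-stained; gain in nuclear (agonist) or nuclear plus cytoplasmic (antagonist) fluorescence versus DMSO read by laser scanning cytometry.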
Chain of Estrogen receptor beta (Homo sapiens) (Q92731 whole entry, looked up, the tested form may be a part): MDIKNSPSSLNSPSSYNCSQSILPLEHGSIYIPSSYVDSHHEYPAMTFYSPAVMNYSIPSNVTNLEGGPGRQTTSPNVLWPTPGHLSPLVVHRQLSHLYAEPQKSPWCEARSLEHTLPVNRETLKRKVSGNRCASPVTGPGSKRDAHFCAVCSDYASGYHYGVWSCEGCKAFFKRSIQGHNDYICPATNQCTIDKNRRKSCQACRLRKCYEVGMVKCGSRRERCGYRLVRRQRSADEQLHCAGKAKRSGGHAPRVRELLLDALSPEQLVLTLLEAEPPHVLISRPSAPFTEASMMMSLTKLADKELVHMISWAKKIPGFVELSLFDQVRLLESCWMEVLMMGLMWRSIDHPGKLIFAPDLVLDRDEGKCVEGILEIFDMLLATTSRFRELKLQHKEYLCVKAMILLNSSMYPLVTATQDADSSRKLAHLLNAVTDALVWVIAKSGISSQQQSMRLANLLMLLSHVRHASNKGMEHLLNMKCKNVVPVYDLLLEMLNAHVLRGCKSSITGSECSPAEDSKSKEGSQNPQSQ

In assay [8] the target is Bile acid receptor (Homo sapiens) (UniProt Q96RI1). Put plainly: OT_FXR_FXRSRC1_0480: Odyssey Thera (OT) 8-hour HEK293T Protein-Complementation Assay for Farnesoid X receptor/SRC-1 Co-activator (AID 2283383). The method, boiled down: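 HEK293T cells expressing FXR and SRC-1 fused to reporter fragments were dosed with compound for 8 h; fluorescence from the reconstituted reporter marked co-activator recruitment. Gain of signal was fitted against the DMSO baseline.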
Chain of Bile acid receptor (Homo sapiens) (Q96RI1 whole entry, looked up, the tested form may be a part): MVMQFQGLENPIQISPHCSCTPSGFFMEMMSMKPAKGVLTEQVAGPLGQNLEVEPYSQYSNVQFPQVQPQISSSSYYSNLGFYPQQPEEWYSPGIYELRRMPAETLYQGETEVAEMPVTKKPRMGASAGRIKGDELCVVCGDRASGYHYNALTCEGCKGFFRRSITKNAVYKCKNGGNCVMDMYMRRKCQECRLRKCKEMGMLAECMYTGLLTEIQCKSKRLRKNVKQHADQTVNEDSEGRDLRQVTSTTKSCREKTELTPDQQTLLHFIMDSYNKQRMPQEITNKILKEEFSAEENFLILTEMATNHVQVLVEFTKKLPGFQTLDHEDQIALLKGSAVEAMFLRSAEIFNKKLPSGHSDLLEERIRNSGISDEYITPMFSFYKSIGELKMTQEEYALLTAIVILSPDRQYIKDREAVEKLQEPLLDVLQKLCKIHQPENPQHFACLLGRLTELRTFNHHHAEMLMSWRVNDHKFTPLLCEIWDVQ

For assay [9] the target is unchanged. Put plainly: OT_FXR_FXRSRC1_1440: Odyssey Thera (OT) 24-hour HEK293T Protein-Complementation Assay for Farnesoid X receptor/SRC-1 Co-activator (AID 2283384). The gist of the method:
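HEK293T cells were dosed with compound and read 24 h later by fluorescence intensity from protein-fragment complementation reporting FXR/SRC-1 co-activator interaction. Gain of signal was fitted relative to DMSO negative control as baseline.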

Assay [10] can be described thus: CEETOX_H295R_OHPREG: CeeTox H295R High-throughput Steroidogenesis Assay for OH-Pregnenolone (OHPREG) (AID 2283434; active means hit-call score of the fitted dose curve at least 0.9, where 1 is the maximum; inactive means score below 0.9). The note with it: actives raise or lower the signal. The gist of the method: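 H295R cells pre-stimulated 48 h with 10 uM forskolin, then exposed 48 h to chemical in 0.1% DMSO. 17alpha-hydroxypregnenolone in medium quantified by MTBE extraction and HPLC-MS/MS; bidirectional fit versus DMSO, viability checked by MTT.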

A short description of assay [11]: CEETOX_H295R_OHPROG: CeeTox H295R High-throughput Steroidogenesis Assay for OH-Progesterone (OHPROG) (AID 2283435; active means hit-call score of the fitted dose curve at least 0.9, where 1 is the maximum; inactive means score below 0.9). Particulars: actives raise or lower the signal. The gist of the method:
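H295R human adrenal cells were prestimulated 48 h with 10 uM forskolin, then exposed 48 h to test chemical (0.1% DMSO final). 17alpha-hydroxyprogesterone in medium was measured by HPLC-MS/MS after MTBE extraction; bidirectional fitting vs DMSO.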

A short description of assay [12]: CEETOX_H295R_ESTRADIOL: CeeTox H295R High-throughput Steroidogenesis Assay for Estradiol (AID 2283440; active means hit-call score of the fitted dose curve at least 0.9, where 1 is the maximum; inactive means score below 0.9;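 further: estradiol secreted into medium quantified by LC-MS/MS after dansyl derivatisation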). Particulars: actives raise or lower the signal. The gist of the method:
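Estradiol secreted into the medium was measured by tandem mass spectrometry after liquid-liquid extraction and dansylation. Human H295R cells had been forskolin-primed (10 uM, 48 h) before a 48 h chemical exposure with 0.1% DMSO.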

The nature of assay [13]: CEETOX_H295R_11DCORT: CeeTox H295R High-throughput Steroidogenesis Assay for 11-Deoxycortisol (11DCORT) (AID 2283432; active means hit-call score of the fitted dose curve at least 0.9, where 1 is the maximum; inactive means score below 0.9). Particulars: actives raise or lower the signal. The method, boiled down: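 Human adrenal H295R cells were prestimulated with 10 uM forskolin for 48 h, then exposed to test chemical (0.1% DMSO final) for 48 h. Medium 11-deoxycortisol was quantified by MTBE extraction and HPLC-MS/MS; bidirectional fitting relative to DMSO.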

A short description of assay [14]: CEETOX_H295R_CORTIC: CeeTox H295R High-throughput Steroidogenesis Assay for Corticosterone (CORTIC) (AID 2283437; active means hit-call score of the fitted dose curve at least 0.9, where 1 is the maximum; inactive means score below 0.9;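 further: corticosterone secreted into medium quantified by mass spectrometry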). Particulars: actives raise or lower the signal. The method, boiled down:
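H295R adrenal cells prestimulated 48 hours with 10 uM forskolin, then exposed 48 hours to chemical in 0.1% DMSO. Corticosterone in medium measured by HPLC-MS/MS after MTBE extraction; MTT viability in the same wells; bidirectional fit versus DMSO.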

The nature of assay [15]: CEETOX_H295R_CORTISOL: CeeTox H295R High-throughput Steroidogenesis Assay for Cortisol (AID 2283438; active means hit-call score of the fitted dose curve at least 0.9, where 1 is the maximum; inactive means score below 0.9;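 further: cortisol secreted into medium quantified by LC-MS/MS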). Particulars: actives raise or lower the signal. The gist of the method:
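H295R human adrenal cells were prestimulated 48 h with 10 uM forskolin, then exposed 48 h to test chemical (0.1% DMSO final). Medium cortisol was quantified by HPLC-MS/MS after MTBE extraction; bidirectional fitting relative to DMSO baseline.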

Assay [16] can be described thus: CEETOX_H295R_DOC: CeeTox H295R High-throughput Steroidogenesis Assay for DOC (AID 2283439; active means hit-call score of the fitted dose curve at least 0.9, where 1 is the maximum; inactive means score below 0.9). The note with it: actives raise or lower the signal. The gist of the method: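 H295R adrenal cells prestimulated 48 h with 10 uM forskolin, then exposed 48 h to test chemical (0.1% DMSO final). Medium 11-deoxycorticosterone extracted with MTBE, quantified by HPLC-MS/MS; bidirectional fit versus DMSO baseline; MTT viability in same wells.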

In assay [17] the target is Agonist Androgen Response Element (ARE), AR (gene 367) (UniProt P10275). Put plainly: OT_AR_ARELUC_AG_1440: Odyssey Thera (OT) 24-hour CHO-K1 Luciferase Assay for Agonist Androgen Response Element (ARE) (AID 2283379). The method, boiled down:
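CHO-K1 cells carrying an ARE-driven luciferase reporter were exposed to compounds for 24 h. Luminescence was then read after adding a D-luciferin/ATP mix, and activity was scored as a gain in signal over DMSO vehicle.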

Assay [18] can be described thus: CEETOX_H295R_ANDR: CeeTox H295R High-throughput Steroidogenesis Assay for Androstenedione (ANDR) (AID 2283436; active means hit-call score of the fitted dose curve at least 0.9, where 1 is the maximum; inactive means score below 0.9). Particulars: actives raise or lower the signal. The gist of the method:
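H295R cells, following OECD 456 with minor changes, exposed to chemicals for 48 h. Androstenedione in the medium was quantified by HPLC-MS/MS after MTBE extraction. Fitting was bidirectional versus DMSO; chemicals were diluted until MTT viability was ≥70%.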

Chain of Peroxisome proliferator-activated receptor gamma (Homo sapiens) (P37231 whole entry, looked up, the tested form may be a part): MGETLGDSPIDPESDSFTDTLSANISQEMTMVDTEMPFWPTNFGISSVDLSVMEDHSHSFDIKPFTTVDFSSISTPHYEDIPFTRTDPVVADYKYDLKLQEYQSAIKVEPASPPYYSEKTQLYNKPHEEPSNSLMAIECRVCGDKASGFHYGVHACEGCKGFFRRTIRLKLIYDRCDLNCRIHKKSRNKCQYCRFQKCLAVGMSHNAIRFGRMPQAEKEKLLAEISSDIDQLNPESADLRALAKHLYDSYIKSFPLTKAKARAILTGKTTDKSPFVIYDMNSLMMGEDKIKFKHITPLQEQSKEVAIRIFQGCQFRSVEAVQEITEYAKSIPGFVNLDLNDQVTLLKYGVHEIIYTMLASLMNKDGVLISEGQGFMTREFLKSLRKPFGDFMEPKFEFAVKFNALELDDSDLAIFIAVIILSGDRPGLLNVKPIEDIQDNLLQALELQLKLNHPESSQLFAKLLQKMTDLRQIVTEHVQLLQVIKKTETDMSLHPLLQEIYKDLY
Chain of Agonist Androgen Response Element (ARE), AR (gene 367) (P10275 whole entry, looked up): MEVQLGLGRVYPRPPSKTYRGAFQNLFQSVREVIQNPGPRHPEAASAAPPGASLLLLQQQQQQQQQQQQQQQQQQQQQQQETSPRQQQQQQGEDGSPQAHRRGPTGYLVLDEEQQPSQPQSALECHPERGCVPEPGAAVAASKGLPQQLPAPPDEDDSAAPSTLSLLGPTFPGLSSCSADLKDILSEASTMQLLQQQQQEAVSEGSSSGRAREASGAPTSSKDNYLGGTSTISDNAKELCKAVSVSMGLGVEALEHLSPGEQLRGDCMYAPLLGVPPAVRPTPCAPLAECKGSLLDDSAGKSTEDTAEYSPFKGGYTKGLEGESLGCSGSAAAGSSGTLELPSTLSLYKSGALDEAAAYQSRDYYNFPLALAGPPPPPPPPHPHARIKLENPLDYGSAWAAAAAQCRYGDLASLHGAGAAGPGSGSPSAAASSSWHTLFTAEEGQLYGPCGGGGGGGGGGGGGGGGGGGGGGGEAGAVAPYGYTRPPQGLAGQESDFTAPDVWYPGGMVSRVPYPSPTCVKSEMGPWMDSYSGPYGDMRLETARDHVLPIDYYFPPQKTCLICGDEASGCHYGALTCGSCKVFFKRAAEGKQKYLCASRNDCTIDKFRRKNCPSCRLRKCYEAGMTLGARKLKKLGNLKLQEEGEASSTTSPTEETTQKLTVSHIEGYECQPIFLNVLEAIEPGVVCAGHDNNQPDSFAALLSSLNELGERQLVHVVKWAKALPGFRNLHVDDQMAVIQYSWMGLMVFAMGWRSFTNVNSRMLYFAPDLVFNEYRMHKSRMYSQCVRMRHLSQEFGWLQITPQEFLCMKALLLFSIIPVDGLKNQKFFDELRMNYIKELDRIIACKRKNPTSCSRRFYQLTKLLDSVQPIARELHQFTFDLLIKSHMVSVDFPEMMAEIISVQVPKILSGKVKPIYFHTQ

Turning to `COS(=O)(=O)OC`, the outcome in [1], in [2], in assay [3], in assay [4], in assay [5] and in [6] was inactive.

With `Cc1cc2c3c(c1)C(c1ccccc1)=N[C@@H](NC(=O)c1ccncc1)C(=O)N3CC2`, the molecule was called inactive in assay [7], in assay [1], in assay [2], in [3], in assay [4] and in assay [6]. The result in [12] was inactive. Also, the AC50 (commonly the midpoint of the concentration-response curve, whichever way the signal moves) in assay [8] was 20.8 µM (active); in assay [9], 32.8 µM (active); in assay [3] it was 62 µM (active); in assay [4] it was 33.6 µM (active); in assay [5] it was 25 µM (active) and 20.8 µM (active); in [6], 37.4 µM (active). In addition, the AC50 in [10] was 25.4 µM (active); in assay [11], 25.6 µM (active).

For `Cc1cccc(C)c1N`, the molecule was classed as inactive in assay [7], in assay [1], in [2], in [8], in assay [9] and in [4]. The result in [5], in assay [6], in assay [13], in assay [10], in assay [11] and in assay [14] was inactive. The molecule was called inactive in assay [15], in assay [16] and in assay [12].

For `N#Cc1ccc(N(CC(N)=O)CC(F)(F)F)cc1C(F)(F)F`, the molecule was called inactive in [7], in assay [1], in assay [2], in assay [8], in [5] and in assay [6]. The call in assay [10], in [11] and in assay [12] was inactive.

`OCC(O)CO`: the molecule was called inactive in [7], in [1], in assay [2], in assay [8], in [9] and in [3]. Moreover, the call in [4], in assay [5] and in assay [6] was inactive.

Regarding `C1CC2OC2CC1C1CO1` (stereo not drawn), the molecule was classed as inactive in assay [7], in [1], in assay [2], in [8], in assay [9] and in assay [3]. In addition, the outcome in assay [4], in assay [5] and in assay [6] was inactive.

Consider `O=C(O)C(F)(F)C(F)(F)C(F)(F)C(F)(F)C(F)(F)F`, for which the outcome in assay [7], in [1], in assay [2], in [3], in assay [4] and in assay [5] was inactive. In [6], the result was inactive.

On to `CCNc1nc(NC(C)C)nc(SC)n1`, for which the molecule was classed as inactive in assay [17], in assay [7], in [4], in assay [5], in [6] and in [10]. Also, the molecule was classed as inactive in assay [11] and in [18].

For the origin of these results see PubChem BioAssay (EPA / NIEHS).
